42 sequences from article PMC7819943, “Rice protein-binding microarrays: a tool to detect cis-acting elements near promoter regions in rice” can be followed below.

Over roughly 68,000 sequences, “fluorescence intensity (a.u.)” has its median near 9,100; the highest 2% begin near 16,000. For the sample, the highest values were picked, then their nearest neighbours and some sequences at random.

The target of this test is OsWRKY34 (Oryza sativa, UniProt Q0JBA9 1-250). The test is described as follows: protein-binding microarray (RPBM); PBS, 2% BSA, 51.3 ng/ul salmon testes DNA, 50 uM zinc acetate, 200 nM TF, 25 C, 1 h; high values mean tight binding. The settings on record: protein: recombinant; tags: N-terminal polyhistidine and DsRed monomer fusion (pET32a); label: CyDye5-dUTP incorporated in the synthesized complementary strand; 3' TTTTT single-stranded linker to array surface; dsDNA, one strand shown. The procedure, abridged: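 Binding signal is reported as fluorescence intensity per feature (arbitrary units) from an Axon 4000B scanner. Incubation used 200 nM of each Ni–NTA-purified, N-terminally polyhistidine- and DsRed-fused transcription factor from E. coli BL21-CodonPlus on a double-stranded custom Agilent array for 1 h at 25 °C, with 50 µM zinc acetate in the buffer, followed by washing.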
Chain of OsWRKY34 (Q0JBA9 entry or part of it): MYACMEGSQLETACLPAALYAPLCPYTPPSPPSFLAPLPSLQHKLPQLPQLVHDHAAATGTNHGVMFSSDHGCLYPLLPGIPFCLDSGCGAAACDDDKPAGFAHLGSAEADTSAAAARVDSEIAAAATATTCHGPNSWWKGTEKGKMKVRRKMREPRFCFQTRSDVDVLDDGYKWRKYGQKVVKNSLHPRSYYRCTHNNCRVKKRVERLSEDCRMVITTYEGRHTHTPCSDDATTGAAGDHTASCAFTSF
Turning to “ACATGCAACAGTGTGTCGTGCTTGTATTTCTGTTATCTGACGGAGTCACCTAGTGCAG”, the binding signal is 8660 fluorescence intensity (a.u.).
Turning to “CTGATCGAATACTCTAGCATTGCGATCTTTCCAAATTTGCCGGAGTCACCTAGTGCAG”, the binding signal was 8510 fluorescence intensity (a.u.).
Turning to “TGGGGTTTTCTTTTTTGGGTTGGGTTGATCTTTTGGGTGGCGGAGTCACCTAGTGCAG”, the binding signal was 36600 fluorescence intensity (a.u.).
The figure for “AACTTTACAATTTTTTTATGTCATCCATGTCACATGTTTTCGGAGTCACCTAGTGCAG” is 9030 fluorescence intensity (a.u.); for “ATCCGTTTTATATTATAAATCATTTGACTTTTTCTATTAGCGGAGTCACCTAGTGCAG” it is 8510 fluorescence intensity (a.u.).
Consider “GGGCATTGAGTGGTGGGGACGTGTGGGAGGCAGGCGGAGACGGAGTCACCTAGTGCAG”, for which the binding signal is 9540 fluorescence intensity (a.u.).
For “TTCCGGCCCGCGTTCTTTTTGAAGTCCAGTTTACGTCCTTCGGAGTCACCTAGTGCAG”, the binding signal was 10800 fluorescence intensity (a.u.).
For “CCTAGCCCTAATTGATCCTTGCCTCGATGTTTTCCCTCCGCGGAGTCACCTAGTGCAG”, the binding signal was 10100 fluorescence intensity (a.u.).
On to “TTACAAGACTTAATTTCAAGGTCCGTCGATTGTCTCTCCACGGAGTCACCTAGTGCAG”, for which the binding signal is 8830 fluorescence intensity (a.u.).
On to “GGACTGCTCCACCATTTTTAGTCCCGGTTGGTAATACCAACGGAGTCACCTAGTGCAG”, for which the binding signal is 8570 fluorescence intensity (a.u.).
As for “CATATGCACTAACAAAACCGAGTAGGAGGGTGGGTATTTGCGGAGTCACCTAGTGCAG”, the binding signal was 8580 fluorescence intensity (a.u.).
For the sequence “ACGCGGGGATGGATGATGGTGGTGGCGGCGAGGGGATGATCGGAGTCACCTAGTGCAG”, the binding signal was 9170 fluorescence intensity (a.u.).
Regarding “GTTTGACTTTTTTACTAGTCAAACTTATTTAAGTTTGACCCGGAGTCACCTAGTGCAG”, the binding signal was 17500 fluorescence intensity (a.u.).
Regarding “GGTTGCTGTGGTTGGCGAGGTGGGGTGGGGCTTGGAGTAACGGAGTCACCTAGTGCAG”, the binding signal is 27400 fluorescence intensity (a.u.).
The figure for “GTCTCTTCTCTTCTCTCGTGCAAGGCCGGCAGTGTACCGTCGGAGTCACCTAGTGCAG” is 9270 fluorescence intensity (a.u.).
Turning to “CATCCAAATAGGTTCTTTTAGTTCAATTTTGGGGCAGTTTCGGAGTCACCTAGTGCAG”, the binding signal is 9920 fluorescence intensity (a.u.).
As to “CGTTTCTTGGCTGGTTTTCTTGGGCGGCGATCGATCGATGCGGAGTCACCTAGTGCAG”, the binding signal was 8140 fluorescence intensity (a.u.).
Regarding “ATCTCCCATGTGTGCATGCATCTTTTTTTGTTGTTTGCTGCGGAGTCACCTAGTGCAG”, the binding signal was 11200 fluorescence intensity (a.u.).
The figure for “GGCCATGCTTGAATCTCTCGCCTGACATTCAGACTTCAGACGGAGTCACCTAGTGCAG” is 8390 fluorescence intensity (a.u.); for “CTCTCTTCTTTTTATCTTATTCATATGTATTTATAGCTGACGGAGTCACCTAGTGCAG” it is 10500 fluorescence intensity (a.u.); for “TCGCGTCGCGTTTCGACCTCGCGCTCTGGGTCTGGGTGTCCGGAGTCACCTAGTGCAG” it is 8330 fluorescence intensity (a.u.).
On to “ATATTGTTGACTTTTTAGCACATGTTTAACCGTTCATCTTCGGAGTCACCTAGTGCAG”, for which the binding signal was 19600 fluorescence intensity (a.u.).
For the sequence “CTGCTTTTATAGTTTGGTGGGCTTTTCTTTGCTAGTGGGCCGGAGTCACCTAGTGCAG”, the binding signal was 10600 fluorescence intensity (a.u.).
The value for “GTGCGACGGCGGCGGCGAAGTCAGTCCCCTCCTCGAGGGGCGGAGTCACCTAGTGCAG” was 27700 fluorescence intensity (a.u.); that for “GGGTGGGATTGGGATTGGGAAATGAATGAAGGGTTAGGATCGGAGTCACCTAGTGCAG” was 16400 fluorescence intensity (a.u.); that for “TAATATTAATAAATAAAAAACCAGCGGTCGAACCGTTGACCGGAGTCACCTAGTGCAG” was 13000 fluorescence intensity (a.u.).
In the case of “TTCGGGCATACGCCACCCCGCCTTGTCATCCACCGCGCCCCGGAGTCACCTAGTGCAG”, the binding signal was 8470 fluorescence intensity (a.u.).
Consider “GTCGTCTCATACCAATCGTGCGGCGGCGGCGGCGGGGATGCGGAGTCACCTAGTGCAG”, for which the binding signal was 10400 fluorescence intensity (a.u.).
“GACTTACTTTATTGTCTACAGTACTTTAAGCACAACTTTTCGGAGTCACCTAGTGCAG”: the binding signal is 8360 fluorescence intensity (a.u.).
Regarding “TAGCATGACCTTTCACCCATACATATGAGCTACTTCTCTTCGGAGTCACCTAGTGCAG”, the binding signal was 9280 fluorescence intensity (a.u.).
The figure for “TGTGGGTTGGAGGGAGGAGGGGATTGAAGGGTTGTTAATTCGGAGTCACCTAGTGCAG” is 14900 fluorescence intensity (a.u.).
As for “CAGCACCAACGTTCTCTTCGGCCGATTCGGCGATTGCATCCGGAGTCACCTAGTGCAG”, the binding signal was 8930 fluorescence intensity (a.u.).
The figure for “GGCGAGGGGAGAAGAGAAGAGGTGGGTGAGGTGGGGTTTCCGGAGTCACCTAGTGCAG” is 12800 fluorescence intensity (a.u.); for “TGCAGTGGCTCCGTCGCTCAGTGAACATCCAGTCCCATTTCGGAGTCACCTAGTGCAG” it is 9900 fluorescence intensity (a.u.).
As for “GACCTTATTTGCATTGATTGACCTTATTTGCATTGATTTTCGGAGTCACCTAGTGCAG”, the binding signal was 19700 fluorescence intensity (a.u.).
Turning to “CAGTTCTTCGTTCTTGTCTTTACTCTCATGATTTTCTCTTCGGAGTCACCTAGTGCAG”, the binding signal was 10900 fluorescence intensity (a.u.).
As for “TTCGGAGGCGGAGGCGGTGGTGGGCTTGGTGGAGGTGGCGCGGAGTCACCTAGTGCAG”, the binding signal was 9860 fluorescence intensity (a.u.).
The figure for “TATTTAACACCGTTGACTTTTTAGCACATGTTTGACCGTTCGGAGTCACCTAGTGCAG” is 38200 fluorescence intensity (a.u.); for “TCTACACAATTCAAAATCCGGCCCTGTTTATTTTGTACTACGGAGTCACCTAGTGCAG” it is 8420 fluorescence intensity (a.u.).
The figure for “TATGCATACTTTTTTATCACTGTAGTTACTAGCTAAGATCCGGAGTCACCTAGTGCAG” is 9000 fluorescence intensity (a.u.); for “GGCTGCCTCCTCTCCTCATCCCTGCACCTACACTCCAATACGGAGTCACCTAGTGCAG” it is 8530 fluorescence intensity (a.u.).
For “TGGTGTTTGGTTGGAGGGACTAAAGTAGGGCTAAACTTTACGGAGTCACCTAGTGCAG”, the binding signal is 8870 fluorescence intensity (a.u.).
